# Reference: PubChem BioAssay (EPA / NIEHS)
# Inconclusive results are not listed. A structure can be active in one record and inactive in another. Calls of active or inactive are those of the source. How the source made its calls: active means hit-call score of the fitted dose curve at least 0.9, where 1 is the maximum; inconclusive means response in the unintended direction; inactive means score below 0.9.
# Target: Cellular tumor antigen p53 (Homo sapiens) (UniProt P04637)
# Assay: TOX21_p53_BLA_p3_ratio: Tox21 HCT-116 p53 Agonism Beta-lactamase Assay, Ratio, Phase 3 (AID 2283596)
# Description: TOX21_p53_BLA_p3 is a cell-based, single-readout assay that uses HCT116, a human intestinal cell line, […] in a 1536-well plate.TOX21_p53_BLA_p3_ratio is an assay readout measuring reporter gene via receptor activity and designed using inducible reporter (beta lactamase induction) detected with GAL4 b-lactamase reporter gene. The signal is derived from the ratio of cleaved (ch2) to uncleaved (ch1) reporter gene substrate used as the measure of target activity.Data from the assay component TOX21_p53_BLA_p3_ratio was analyzed into 1 assay endpoint. This assay endpoint, TOX21_p53_BLA_p3_ratio, was analyzed in the positive analysis fitting direction relative to DMSO as the negative control and baseline of activity. Using a type of inducible reporter, gain-of-signal activity can be used to understand changes in the reporter gene as they relate to the gene TP53. Furthermore, this assay endpoint can be referred to as a primary readout, because this assay has produced multiple assay endpoints where this ratio serves a reporter gene function to understand target activity. To generalize the intended target to other relatable targets, this assay endpoint is annotated to the DNA binding intended target family, where the subfamily is tumor suppressor.
# Thawing Method: Place 14 mL of pre-warmed thaw medium into a 15 mL of conical tub. Remove the vial of cells to be thawed from liquid nitrogen and thaw rapidly by placing at 37C in a water bath with gentle agitation for 1-2 minutes. Decontaminate the vial by wiping with 70% ethanol before opening in a biological safety cabinet. Transfer the vial contents drop-wise into 14 mL of thaw medium in a sterile 15-mL conical tub. Centrifuge cells at 900 rpm for 4 minutes and resuspend in thaw medium. Transfer contents to the T75 tissue culture flask containing Thaw Medium and place flask in a humidified 37C/5% CO2 incubator. Switch to growth medium at first passage.Propagation Method: Aspirate medium, rinse once in DPBS, add 0.25% Trypsin/EDTA and swirl to coat the cell evenly. Add an equal volume of Growth Medium to inactivate Trypsin after 2-3 minutes incubation at 37C. Centrifuge cells at 900 rpm for 4 minutes and resuspend in growth medium. Cell should be passage or fed at least twice a week.Assay Protocol: Harvest cells from culture in growth medium and resuspend in assay medium. 2.2 Dispense 4000 cells/5 uL/well into 1536-well black/clear bottom plates using a Multidrop dispenser. After the cells were incubated at 37C for 5 hours, 23 nL of compounds dissolved in DMSO were transferred to the assay plate by a PinTool resulting in a 217-fold dilution. Incubate the plates for 16 hours at 37C, 5% CO2. Add 1 uL of 6X LiveBLAzer FRET B/G (CCF4-AM) Substrate Mixture to each well using a BioRAPTR dispenser and incubate the plates at room temperature for 2 hours. Measure fluorescence intensity at 460 and 530 nm emission and 405 nm excitation by an Envision detector. Data is expressed as the ratio of 460nm/530nm emissions. Add 4 uL of Cell-titer Glo to each well using BioRAPTR and incubate the plates at room temperature for 2 hours. Measure fluorescence intensity by a VewLux plate reader.
# Cellular tumor antigen p53 (Homo sapiens), sequence (P04637 whole entry, looked up): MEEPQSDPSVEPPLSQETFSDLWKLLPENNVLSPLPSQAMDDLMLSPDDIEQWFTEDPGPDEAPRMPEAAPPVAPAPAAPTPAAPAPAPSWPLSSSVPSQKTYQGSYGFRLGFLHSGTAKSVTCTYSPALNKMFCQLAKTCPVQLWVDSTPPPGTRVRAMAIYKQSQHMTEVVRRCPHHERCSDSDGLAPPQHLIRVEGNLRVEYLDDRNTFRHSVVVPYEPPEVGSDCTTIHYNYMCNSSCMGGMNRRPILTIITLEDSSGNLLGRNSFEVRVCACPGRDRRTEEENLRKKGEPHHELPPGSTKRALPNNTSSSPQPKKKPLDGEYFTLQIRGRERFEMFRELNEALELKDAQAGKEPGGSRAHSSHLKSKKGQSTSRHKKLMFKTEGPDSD
Structure (SMILES),outcome,AC50
CC1=CC(=O)[C@H]2C[C@@H]1C2(C)C,inactive,–
CCCCCCC(O)CCOC(C)=O (stereo not given),inactive,–
O=S1(=O)CC(Cl)(Cl)C(Cl)(Cl)C1,–,47.6 µM (active)
CCCCCCOC(C)=O,inactive,–
CCCCCC1C(=O)CCC1CC(=O)OC (stereo not given),inactive,–
O=S1(=O)CC=CC1,inactive,–
CCCCCC1CCC(=O)O1 (stereo not given),inactive,–
C[C@H](CCC(=O)O)[C@H]1CC[C@H]2[C@@H]3CC[C@@H]4C[C@H](O)CC[C@]4(C)[C@H]3CC[C@]12C,inactive,31.1 µM (active)
CN(C)CCCNCCCN(C)C,inactive,–
CC(C)(C)c1cccc(O)c1,inactive,–
CCO[Si](CC)(OCC)OCC,inactive,–
CCC(C)COC(=O)CC(C)C (stereo not given),inactive,–
c1ccc(OCCOc2ccccc2)cc1,inactive,–
CCc1cccc(O)c1,inactive,–
CN(C)CCC=C1c2ccccc2CCc2ccccc21,inactive,–
C=CCOCC(O)CO (stereo not given),inactive,–
O=C(O)c1cc(C(=O)O)c(C(=O)O)cc1C(=O)O,inactive,–
O=C(C=Cc1ccccc1)OCCCc1ccccc1,inactive,–
CC(C)COC(=O)c1ccccc1,inactive,–
C1=COCCC1,inactive,–

Structure (SMILES),outcome,AC50
CC(C)Cc1ccccc1,inactive,–
CC/C=C\C#N,inactive,–
O=C(Nc1cccc(Cl)c1)OCC#CCCl,–,13.4 µM (active)
CCCCOCCOCCOCCO,inactive,–
NC(=O)NC(N)=O,inactive,–
CC1(C)CC(=O)CC(C)(C)N1,inactive,–
CC(C)(O)CCc1ccccc1,inactive,–
CCC(C)(C)c1cc(O)c(C(C)(C)CC)cc1O,inactive,–
CCCCOC(=O)C(C)OC(=O)CCC (stereo not given),inactive,–
CC(C)(CO)CO,inactive,–
CCCCOCCOC(=O)c1ccccc1C(=O)OCCOCCCC,inactive,–
C=CC(C)(CCC=C(C)C)OC(=O)CC (stereo not given),inactive,–
CCC(C)(C)C1CCC(OC)CC1 (stereo not given),inactive,–
O=C(OCc1ccccc1)c1ccccc1O,inactive,–
CC(C)=CC(=O)O,inactive,–
COc1ccc2[nH]cc(CCNC(C)=O)c2c1,inactive,–
Cc1cccc(O)c1,inactive,–
CCCO,inactive,–
CC(=O)Oc1c(C)c(C)c2c(c1C)CC[C@@](C)(CCC[C@H](C)CCC[C@H](C)CCCC(C)C)O2,inactive,–
